Screening results: PubChem BioAssay, National Center for Advancing Translational Sciences (NCATS)
Rab9 promoter act: activators of Rab9 promoter. Huh7 Rab9 promoter-luciferase reporter, luminescence, 24 h. Potency, µM (titrated, usually from 9.22 µM), inactives show at the top dose activation, negative = inhibition, most hits filed as activators. 320,000 tested, 2.8% active; note: % of control where 0% means no effect; nearly all actives have a fitted effect of over 60% in size
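Luminescence read-out: Huh7 cells stably expressing Rab9-luciferase, treated 24 h with compound at 37 °C, then lysed with luciferase reagent for 10 min at ambient before reading.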
FLuc counter: counter-screen for miR-21 project: firefly luciferase inhibitors or activators. P08659. purified FLuc, Km substrates, luminescence inhibition. Potency, µM (highest dose often 57.5 µM), for inactives: top-dose activity change, negative = inhibition, usual class: inhibitors. 360,000 tested, 6.9% active. AID 588342;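 note: plate controls were vehicle for no effect and reference inhibitor for full effect; nearly all actives have a fitted effect of over 55% in size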
Target sequence (P08659 whole entry, looked up): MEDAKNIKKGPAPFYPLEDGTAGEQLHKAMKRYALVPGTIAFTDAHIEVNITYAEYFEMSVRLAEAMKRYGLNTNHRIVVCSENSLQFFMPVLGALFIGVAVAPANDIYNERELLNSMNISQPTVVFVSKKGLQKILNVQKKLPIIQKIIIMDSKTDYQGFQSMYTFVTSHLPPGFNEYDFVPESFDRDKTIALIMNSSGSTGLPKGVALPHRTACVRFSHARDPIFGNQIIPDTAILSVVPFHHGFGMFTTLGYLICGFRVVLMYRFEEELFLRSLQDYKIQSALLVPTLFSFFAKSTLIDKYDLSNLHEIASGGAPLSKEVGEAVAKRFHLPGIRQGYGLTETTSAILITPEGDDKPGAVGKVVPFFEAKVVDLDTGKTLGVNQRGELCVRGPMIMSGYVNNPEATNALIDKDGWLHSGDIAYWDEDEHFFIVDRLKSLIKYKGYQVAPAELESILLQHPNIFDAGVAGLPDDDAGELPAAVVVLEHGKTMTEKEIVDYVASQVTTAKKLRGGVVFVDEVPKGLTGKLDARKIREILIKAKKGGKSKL
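Purified P. pyralis luciferase, 10 nM final, with Km-level 10 uM D-luciferin and 10 uM ATP in 50 mM Tris acetate pH 7.5, 10 mM Mg acetate, 0.01% Tween-20, 0.05% BSA; 6-point qHTS titration about 60 µM downward; luminescence read.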
NPC1 prom act: activates the NPC1 promoter; 320,000 tested, 2.4% active; Potency, µM (highest dose often 9.22 µM), for the others: top-dose activation, hits mostly activators; AID 485313; Huh7 NPC1 promoter luciferase reporter, 24 h; note: % of control where 0% means no effect; nearly all actives have a fitted effect of over 60% in size
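Luciferase expression driven by the NPC1 promoter was measured in stably transfected Huh7 cells after a 24 h compound incubation, using a luciferase reagent and a luminescence read.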
ELG1 genotox: genotoxicity induction in ELG1-luciferase HEK293T cells; HEK293T ELG1-luciferase reporter, luminescence, 16 h; Potency, µM (titrated, usually from 46 µM), without a hit: at the top dose activity change, positive = activation, hits mostly activators; 330,000 tested, 1.3% active; AID 504466; note: % of control where 0% means no effect; nearly all actives have a fitted effect of over 60% in size
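Step 1: seed 2,000 HEK293T ELG1-luciferase cells per well. Step 2: add compound or DMSO, incubate 16 hr at 37 °C. Step 3: ONE-Glo, 30 min at room temperature, read luminescence.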
KinaseGlo FLuc: counter-screen: inhibitors of Kinase-Glo firefly luciferase. Q27757. Kinase-Glo luciferase, ATP luminescence, 8 min. Potency, µM (highest dose often 38.3 µM), inactives show at the highest dose activity change, negative = inhibition, hits mostly inhibitors. 200,000 tested, 0.28% active. AID 1379; note: % is set by controls: 0 for no effect and ±100 for the full control effect; nearly all actives have a fitted effect of over 60% in size
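Substrate mix (final 50 mM imidazole pH 7.2, 50 mM KCl, 7 mM MgCl2, 10 uM ATP, 0.01% Tween 20, 0.05% BSA) plus pin-tool compound, then Kinase-Glo detection mix; 8 min ambient, luminescence read.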
SMN2 splice up: enhancers of SMN2 splice variant expression. AID 1458. Potency, µM (top dose mostly 46.1 µM), inactives show top-dose activity change, positive = activation, hits mostly activators. HEK293 SMN2-luciferase splicing reporter, luminescence, 30-36 h. 210,000 tested, 2.8% active; note: % of control where 0% means no effect; nearly all actives have a fitted effect of over 55% in size
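qHTS luciferase splicing reporter: luminescence rises when SMN2 exon 7 is included in transfected HEK293 cells. Compound exposure lasted 30-36 h at 37C, with 4.5 mM final sodium butyrate as control, followed by a ONE-Glo read.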
Starred values were filed as active, the others as inactive; ? = inconclusive; nt = no result given; [ ] = dose if it differs, or a comment. Most compounds without a hit are left out; they make up all but 7.4% or so of the library. Calls come from the whole dose curve; as a rule, active = well fitted curve in the direction sought with a large enough effect; inconclusive = small, poorly fitted or top-dose-only effect, or another doubt; inactive = no such curve, though single readings can be large; an effect the other way counts as inactive or inconclusive. Potency is the fitted concentration of half-maximal effect.

SMILES | Rab9 promoter act | FLuc counter | NPC1 prom act | ELG1 genotox | KinaseGlo FLuc | SMN2 splice up
Cc1c(OC(=O)N(C)C)ccc2c1O/C(=C\c1ccco1)C2=O | 4µM* | 0.48µM* | ? | 13% | nt | nt
CSc1ccc2c(c1)c(CCN)c(C)n2Cc1ccccc1Cl | nt | nt | nt | nt | 0%[7.66 µM] | 2%[9.22 µM]
Nc1ccccc1C(=O)OCC(=O)c1ccc2c(c1)OCCO2 | 3.2µM* | 0.076µM* | 2.8µM* | ? | 11µM* | -22%
C[C@@]12CC[C@H](O[C@@H]3O[C@H](CO)[C@@H](O)[C@H](O)[C@@H]3O)C[C@@H]1CC[C@H]1[C@H]2CC[C@@]2(C)[C@@H](C3=CCOC3=O)CC[C@]12O | nt | nt | nt | nt | -4%[7.66 µM] | 4%[9.22 µM]
Cc1ccc(OCCOc2cccc(C=C3C(=O)NC(=O)NC3=O)c2)c(C)c1 | 0.13µM* | 7.6µM* | 0.089µM* | ? | nt | nt
Cc1ccc(/C=C2/C(=O)NC(=O)N(Cc3ccc(F)cc3)C2=O)o1 | 0% | -17% | 0% | 13% | nt | nt
CCOC(=O)C1CCCN(C(=O)c2ccc3oc(Cc4ccccc4)nc3c2)C1 (configuration not stated) | 4.5µM* | 12µM* | 3.5µM* | ? | nt | nt
Cc1ccc(C(=O)Nc2c(C(=O)Nc3ccc(C)c(C)c3)sc3nc(C)cc(C)c23)cc1 | nt | 11µM* | nt | nt | nt | 13µM*
CC(=O)OC1=CC2=CC[C@H]3[C@H]4CCC(=O)[C@@]4(C)CC(=O)[C@]3(S)[C@]2(C)CC1 | nt | nt | nt | nt | -1%[7.66 µM] | 3%[9.22 µM]
CC(=O)Nc1ccccc1C(=O)OCC(=O)c1ccc2ccccc2c1 | nt | 12µM* | 26% | -11% | -1% | nt
Cc1ccc(NC(=O)c2snnc2C)cc1Cl | -1% | -12% | -4% | 18% | 0% | -3%
